A short description of assay [1]: inhibitors of TNFa-induced NFkB p65 translocation, primary screen, imaging, HUVEC, MLSMR starter and 10KST1 sets (AID 438;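 active = inhibition above 20% together with a positive visual image hit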;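 note: compound added about 3h40 before a 20 min TNFalpha stimulation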;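 for inhibition: signal is the nuclear over cytoplasmic p65 intensity ratio per well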). The settings on record: HUVEC TNFa-induced p65 nuclear translocation; cell count: measured here: nuclei count (cytotoxicity indicator), at 2.08 µM; inhibition: at 2 µM, stronger effect = higher value, 0% TNFa-plus-vehicle, 100% no-TNFa wells.
Assay [2] can be described thus: reduction of polyQ htt aggregates in cells – imaging, exon1htt(103Q)mCFP cells, high-content imaging, primary screen (AID 483;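 active = visual image review flags a hit and inhibition of aggregation exceeds 20%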;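 note: compound exposure lasted 3 days before fixation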;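 for nuclei count: percent of the per-plate median nuclei count of sample wells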). The note with it: exon1htt(103Q)mCFP cell line, aggregate imaging, at 2 µM; inhibition of aggregation: stronger effect = higher value; nuclei count: measured here: cell count, toxicity.
Assay [3] in a line: endothelial E-selectin expression blockers – imaging, HUVEC, immunofluorescence, MLSMR starter and 10KST1 sets, primary screen (AID 487;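 active = visually confirmed hit in the image check and inhibition above 20%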;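 for inhibition: signal is fraction of cell area covered by stained E-selectin grains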;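 for nuclei count: 100% = median nuclei count of all wells on the same plate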). The note with it: HUVEC TNFalpha-induced E-selectin immunofluorescence imaging, at 2 µM; inhibition: stronger effect = higher value; nuclei count: measured here: cell number, toxicity.
Assay [4] concerns the target Voltage-gated potassium channel subunit beta-2 (Rattus norvegicus) (UniProt P62483). Kind of assay: inhibitors of rat Kvbeta2 reductase activity – biochemical, NADPH fluorescence, primary screen (AID 622;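 active = fluorescence slope higher than the sample average by over 3 SD, cut at about -0.22 in these data, passing the limit was not always enough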;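 note: slope of raw intensity against log time taken from 70 to 1610 s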). The settings on record: recombinant KvBeta, 4-cyanobenzaldehyde reduction, at 10 µM, stronger effect = higher value.
Assay [5] shares this target. Nature of the assay: enhancers of rat Kvbeta2 NADPH turnover – biochemical, NADPH fluorescence, primary screen (AID 623;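 active = NADPH fluorescence slope more negative than the mean of all samples by about 3 SD, 99.7% confidence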;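 note: fluorescence intensity change per second fitted from 20 to 320 s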). The note with it: Recombinant KvBeta, NADPH fluorescence decrease slope, 10 min; at 10 µM; stronger effect = lower value.
Assay [6] has as its target Alpha-2C adrenergic receptor (Homo sapiens) (UniProt P18825). Kind of assay: compounds altering alpha2C-coupled GIRK flux – cell-based, HEK293 alpha2C/GIRK1/2, thallium flux, primary screen (AID 624).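 Note: slope of fluorescence ratio to pre-addition baseline per second over 15 to 24 s.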 The note with it: thallium flux BTC fluorescence, at 10 µM, actives lie on both sides.
Assay [7] is described as follows: blockers of RIG-like receptor reporter activation – cell-based, Sendai virus stimulus, luciferase, 10K MLSCN set, TLR/RLR signaling modifier project, primary screen (AID 602276;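 active = inhibition at or above 50% at 10 µM; inactive = inhibition below 50%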;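 note: firefly luciferase from ISG56 promoter only with Renilla not read in this screen; 0% = Sendai virus plus DMSO and 100% = medium plus DMSO without virus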). The note with it: HEK293 RL24 IRF3 luciferase reporter, at 10 µM, stronger effect = higher value. A general note: In a reporter assay the amount or activity of a reporter protein is the signal.
Assay [8] is described as follows: TLR3 IRF3 reporter activation blockers – cell-based, poly I:C stimulus, luciferase, 10K MLSCN set, primary screen (AID 602277;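 active = inhibition of the reporter signal at or above 50%; inactive = inhibition below 50%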). The settings on record: HEK293-TLR3 RL24 IRF3 luciferase reporter, at 10 µM, stronger effect = higher value.

Active and inactive are the calls of the source.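 Rule for the calls, unless noted: active = fluorescence slope after compound addition differing from the mean of all screened samples at 99.7% confidence, in either direction; inactive = the rest.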

14 compounds from PubChem BioAssay can be followed below.

Voltage-gated potassium channel subunit beta-2 (Rattus norvegicus), sequence (P62483 whole entry, looked up): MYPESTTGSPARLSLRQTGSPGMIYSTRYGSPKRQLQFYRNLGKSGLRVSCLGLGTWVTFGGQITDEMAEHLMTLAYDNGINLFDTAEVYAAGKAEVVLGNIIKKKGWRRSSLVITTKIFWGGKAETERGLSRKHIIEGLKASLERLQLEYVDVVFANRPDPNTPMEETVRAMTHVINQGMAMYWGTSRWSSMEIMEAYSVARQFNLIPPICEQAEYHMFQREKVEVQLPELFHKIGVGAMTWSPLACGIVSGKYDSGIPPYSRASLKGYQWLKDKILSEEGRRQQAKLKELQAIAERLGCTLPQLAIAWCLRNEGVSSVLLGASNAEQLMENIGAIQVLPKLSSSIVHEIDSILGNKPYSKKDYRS
Alpha-2C adrenergic receptor (Homo sapiens), sequence (P18825 whole entry, looked up): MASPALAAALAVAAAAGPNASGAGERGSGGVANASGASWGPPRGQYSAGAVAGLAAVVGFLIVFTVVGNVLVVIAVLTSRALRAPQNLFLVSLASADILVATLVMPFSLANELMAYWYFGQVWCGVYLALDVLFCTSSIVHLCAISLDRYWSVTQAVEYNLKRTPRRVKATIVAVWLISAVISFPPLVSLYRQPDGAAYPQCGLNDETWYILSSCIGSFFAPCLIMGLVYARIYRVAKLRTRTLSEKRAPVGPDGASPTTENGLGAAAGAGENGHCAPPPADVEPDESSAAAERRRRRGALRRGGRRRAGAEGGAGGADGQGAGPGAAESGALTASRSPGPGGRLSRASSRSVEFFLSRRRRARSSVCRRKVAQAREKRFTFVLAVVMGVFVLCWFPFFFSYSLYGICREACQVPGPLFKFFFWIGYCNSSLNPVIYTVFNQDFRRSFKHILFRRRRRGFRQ

Broadly, the inhibition is the change of the read-out against control, counted positive when it falls. `COc1ccc(OC)c(C2C(C(=O)Nc3ccc(F)cc3)=C(C)Nc3nc(CCCO)nn32)c1` (centres undefined): the cell count in assay [1] was 666. The inhibition in assay [1] was 7.1% (inactive); in assay [3], -44% (inactive); in assay [7] it was 0.814% (inactive); in assay [8] it was 11.9% (inactive). For the same compound, the inhibition of aggregation in assay [2] was -11.2% (inactive). Besides, the nuclei count in assay [2] is 117%; in assay [3], 109%. Also, in assay [4], the fluorescence slope was -0.427 (inactive). Besides, the NADPH fluorescence slope in assay [5] is 8.4e-06 (inactive). Besides, in assay [6], the slope was 0.00613 (inactive).
Consider `COc1cccc2cc(C(=O)N3CCN(c4ccc(C)cc4C)CC3)c(=O)oc12`, for which, in assay [1], the cell count was determined as 800. Further, the inhibition in assay [1] is -3.4% (inactive); in assay [3] it was -30.2% (inactive); in assay [7] it was -9.04% (inactive); in assay [8] it was 5.89% (inactive). The inhibition of aggregation in assay [2] is -43.1% (inactive). The nuclei count in assay [2] is 116%; in assay [3], 110%. Further, in assay [4], the fluorescence slope is -0.565 (inactive). Besides, in assay [5], the NADPH fluorescence slope was -1.5e-05 (inactive). In addition, the slope in assay [6] was 0.00579 (inactive).
As for `CCCCOCCCNC(=O)c1ccc(NC(C)=O)cc1`, in assay [1], the cell count stood at 416. The inhibition in assay [1] was -1.6% (inactive); in assay [3] it was 8.8% (inactive); in assay [7], -11% (inactive); in assay [8], 3.52% (inactive). In addition, the inhibition of aggregation in assay [2] was 1.3% (inactive). Further, the nuclei count in assay [2] is 99.3%; in assay [3], 115%. Moreover, the fluorescence slope in assay [4] is -0.45 (inactive). Besides, the NADPH fluorescence slope in assay [5] was 7.9e-06 (inactive). Moreover, the slope in assay [6] was 0.00392 (inactive).
`CC(=O)O[C@H]1CSC[C@H]1NC(=O)c1ccccc1`: in assay [1], the cell count came to 467. In addition, the inhibition in assay [1] was 10.9% (inactive); in assay [3], 21.9% (inactive); in assay [7] it was 16.6% (inactive); in assay [8], 16.9% (inactive). For the same compound, the inhibition of aggregation in assay [2] is 9.1% (inactive). For the same compound, the values for the nuclei count in assay [2] and in assay [3] were 96.2% and 111%, respectively. In assay [4], the fluorescence slope is -0.509 (inactive). In assay [5], the NADPH fluorescence slope was -1.7e-05 (inactive). Also, in assay [6], the slope was 0.00411 (inactive).
`O=C(CCN1CCc2ccccc2C1)Nc1ccc2c(c1)OCO2`: the cell count in assay [1] is 413. In addition, the inhibition in assay [1] is 2.9% (inactive); in assay [3] it was -84.4% (inactive); in assay [7] it was 6.95% (inactive); in assay [8], 14.1% (inactive). The inhibition of aggregation in assay [2] was 14.5% (inactive). Besides, the nuclei count came to 96.1% in assay [2] and 110% in assay [3]. In addition, the fluorescence slope in assay [4] was -0.542 (inactive). Besides, the NADPH fluorescence slope in assay [5] was -1.3e-05 (inactive). The slope in assay [6] is 0.00425 (inactive).
On to `CCn1c(C(C#N)/C(=N\S(=O)(=O)c2cccs2)c2ccccc2)nc2ccccc21` (centres undefined), for which the cell count in assay [1] came to 694. The inhibition is 25.4% (active) in assay [1], -188% (inactive) in assay [3], 10.5% (inactive) in assay [7] and 40.9% (inactive) in assay [8]. The inhibition of aggregation in assay [2] was -17.3% (inactive). The figures for the nuclei count in assay [2] and in assay [3] were 94.2% and 119%, respectively. The fluorescence slope in assay [4] is -0.493 (inactive). In addition, in assay [5], the NADPH fluorescence slope is -3.2e-06 (inactive). For the same compound, the slope in assay [6] was 0.00669 (inactive).
Regarding `CCOC(=O)C1CCN(C(=O)C2(NC(=O)Nc3ccccc3Cl)CCCCC2)CC1`, the cell count in assay [1] was 568. The inhibition in assay [1] is -4.9% (inactive); in assay [3], -54.8% (inactive); in assay [7] it was 15% (inactive); in assay [8] it was 20.6% (inactive). In addition, in assay [2], the inhibition of aggregation is -41.9% (inactive). Further, the nuclei count is 107% in assay [2] and 105% in assay [3]. Besides, in assay [4], the fluorescence slope is -0.626 (inactive). Also, the NADPH fluorescence slope in assay [5] is 5.4e-06 (inactive). The slope in assay [6] was 0.0059 (inactive).
On to `COc1cc(NC2c3ccccc3C(=O)N2c2ccc(C)cn2)cc(OC)c1OC` (centres undefined), for which, in assay [1], the cell count is 619. Besides, the inhibition in assay [1] is 5.5% (inactive); in assay [3], -7.5% (inactive); in assay [7], -30.9% (inactive); in assay [8], -44.7% (inactive). The inhibition of aggregation in assay [2] is 11.3% (inactive). In addition, the nuclei count in assay [2] turned out to be 85.2%; in assay [3] it was 109%. For the same compound, in assay [4], the fluorescence slope is -0.593 (inactive). The NADPH fluorescence slope in assay [5] is 1.6e-05 (inactive). Besides, the slope in assay [6] is 0.00732 (inactive).
Turning to `Cc1ccc(S(=O)(=O)NCC(=O)N(CC(=O)NC2CCCCC2)Cc2ccco2)cc1`, the cell count in assay [1] was 294. Moreover, the inhibition is 8.1% (inactive) in assay [1], -54.4% (inactive) in assay [3], 8.19% (inactive) in assay [7] and 20% (inactive) in assay [8]. The inhibition of aggregation in assay [2] was 12.7% (inactive). Moreover, the values for the nuclei count in assay [2] and in assay [3] were 97.1% and 110%, respectively. Further, the fluorescence slope in assay [4] was -0.431 (inactive). The NADPH fluorescence slope in assay [5] is -4.7e-05 (inactive). In addition, in assay [6], the slope is 0.00754 (inactive).
Regarding `O=C(NC1CCCCC1)c1cc2nc(-c3ccco3)cc(C(F)(F)F)n2n1`, the cell count in assay [1] is 455. The inhibition in assay [1] was -5.7% (inactive); in assay [3], -46% (inactive); in assay [7], 10.5% (inactive); in assay [8], 10.6% (inactive). Also, the inhibition of aggregation in assay [2] is 12.4% (inactive). Further, the nuclei count in assay [2] came out at 92.7%; in assay [3] it was 156%. Moreover, the fluorescence slope in assay [4] is -0.218 (inactive). Besides, in assay [5], the NADPH fluorescence slope is -5.6e-05 (inactive). The slope in assay [6] was 0.00549 (inactive).
With `COc1cccc(Oc2cn[nH]c2-c2ccc(O)cc2O)c1`, the cell count in assay [1] was found to be 361. Besides, the inhibition was 10.2% (inactive) in assay [1], -104% (inactive) in assay [3], -4.4% (inactive) in assay [7] and 12.8% (inactive) in assay [8]. Also, the inhibition of aggregation in assay [2] was -13.9% (inactive). Moreover, the nuclei count in assay [2] turned out to be 103%; in assay [3] it was 101%. The fluorescence slope in assay [4] is -0.453 (inactive). For the same compound, the NADPH fluorescence slope in assay [5] is 4.8e-05 (inactive). Further, the slope in assay [6] is 0.0038 (inactive).
For the compound `O=C(OCCN(CCOC(=O)c1ccncc1)S(=O)(=O)c1cccs1)c1ccncc1`, in assay [1], the cell count stood at 888. The inhibition in assay [1] is 10.8% (inactive); in assay [3] it was -180% (inactive); in assay [7], 7.42% (inactive); in assay [8], 11.5% (inactive). In addition, the inhibition of aggregation in assay [2] is -22.1% (inactive). Moreover, the nuclei count in assay [2] is 110%; in assay [3], 123%. The fluorescence slope in assay [4] is -0.581 (inactive). Also, the NADPH fluorescence slope in assay [5] is 1e-05 (inactive). Also, in assay [6], the slope is 0.00486 (inactive).
As for `COc1ccc2cc(C#N)c(SCC(=O)N3CCCC3)nc2c1`, in assay [1], the cell count was 514. The inhibition in assay [1] is -2.1% (inactive); in assay [3], -68.2% (inactive); in assay [7] it was -0.637% (inactive); in assay [8], -5.53% (inactive). Also, the inhibition of aggregation in assay [2] is -17.8% (inactive). Further, the nuclei count in assay [2] is 116%; in assay [3], 150%. Moreover, the fluorescence slope in assay [4] is -0.57 (inactive). For the same compound, the NADPH fluorescence slope in assay [5] was -2.5e-05 (inactive). In addition, the slope in assay [6] is 0.00554 (inactive).
On to `CCOC(=O)c1ccc(NC(=O)CSCc2ccco2)cc1`, for which the cell count in assay [1] was 680. Further, the inhibition was -1.5% (inactive) in assay [1], -4.5% (inactive) in assay [3], 1.64% (inactive) in assay [7] and -14.9% (inactive) in assay [8]. The inhibition of aggregation in assay [2] is -9.1% (inactive). Further, the nuclei count in assay [2] amounted to 108%; in assay [3], 97.2%. In addition, in assay [4], the fluorescence slope was -0.471 (inactive). Moreover, the NADPH fluorescence slope in assay [5] was -2.1e-06 (inactive). The slope in assay [6] is 0.0058 (inactive).
